# Results: PubChem BioAssay (NCATS)
# “And” between values parts separate entries of the source, which are not always exact repeats. Equal values may be shown once. Results filed as inconclusive are left out. Where a call stands in place of a potency, no number is given. The source made the active and inactive calls. Unless noted, calls follow the shape of the dose curve; as a rule, active = well fitted curve in the direction sought with a large enough effect; inconclusive = small, poorly fitted or top-dose-only effect, or another doubt; inactive = no such curve, though single readings can be large; an effect the other way counts as inactive or inconclusive.
# Experiments:
# [1] = qHTS to identify inhibitors of the type 1 interferon - major histocompatibility complex class I in skeletal muscle: primary screen against the NCATS Mechanism Interrogation Plate v5.0 (MIPE) Libary (AID 1347411); conditions: iHSKM cells + IFN-b, HiBiT-tagged MHC-I luminescence, 24 h; series mostly up to 45.8 µM; also: nearly all actives have a fitted effect of over 65% in size; also: potency is read from the fitted curve at half-maximal effect
# In short: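 Seed engineered human myoblasts (HLA-B HiBit) in medium without dexamethasone containing 4 ng/ml IFN-beta; after 1 hr add compound titrations (top 46 uM final). Incubate 24 hrs at 37 C, lyse 10 min with HiBiT reagent, read luminescence.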
# [2] = Primary qHTS for small molecule stabilizers of the endoplasmic reticulum resident proteome: Secreted ER Calcium Modulated Protein (SERCaMP) assay (AID 1508630); conditions: SH-SY5Y GLuc-SERCaMP (Gaussia luciferase released on ER calcium loss) secretion, thapsigargin, luminescence; series mostly up to 38.4 µM
# In short: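 The SH-SY5Y reporter protocol was run at 3 concentrations up to 38.3 uM (primary) or 11 concentrations (follow-up): 16 h compound, 100 nM thapsigargin for 4 h, then extracellular luciferase luminescence.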
# [3] = Primary qHTS for inhibitors of nuclear receptor binding SET domain protein 2 (NSD2) in an isogenic RCH-ACV NSD2 p.E1099K mutant (9B) (AID 1645876); conditions: RCH-ACV (leukaemia line) NSD2 E1099K (9B) viability, CellTiter-Glo, 72 h; series mostly up to 44.9 µM; also: nearly all actives have a fitted effect of over 70% in size; also: potency is read from the fitted curve at half-maximal effect
# [4] = Validation qHTS assay for inhibitors of Activation Induced Cytidine Deaminase (AID): UDG Counterscreen signal (AID 1347427); conditions: biochemical UDG counterscreen, fluorescence signal; series mostly up to 115 µM
# In short: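 Fluorescence at 560 nm excitation, 665 nm emission reports UDG signal after 250 mM NaOH (2x) addition and 30 min. Enzymes (AID 1 uM, UDG 2 U/mL, at 4/3x) preincubated 10 min with compound, then 4 h with 4x 250 nM DJC20/DJC23 substrate at room temperature.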
# [5] = biological target: Single-stranded DNA cytosine deaminase (Homo sapiens) (UniProt Q9GZX7); experiment: Validation qHTS assay for inhibitors of Activation Induced Cytidine Deaminase (AID): AID signal (AID 1347429); conditions: Recombinant AID, FRET ssDNA deamination with UDG, fluorescence; series mostly up to 115 µM
# Chain of Single-stranded DNA cytosine deaminase (Homo sapiens) (Q9GZX7 whole entry, looked up): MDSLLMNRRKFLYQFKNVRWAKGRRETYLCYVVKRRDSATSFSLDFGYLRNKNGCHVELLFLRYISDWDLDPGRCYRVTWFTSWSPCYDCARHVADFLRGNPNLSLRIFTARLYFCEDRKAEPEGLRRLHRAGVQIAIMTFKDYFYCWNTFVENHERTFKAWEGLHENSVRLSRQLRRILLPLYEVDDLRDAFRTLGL
# In short: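 Steps: dispense AID with UDG; pin-transfer compound up to 114 uM final; add DJC20/DJC23 substrate and hold 4 hr at room temperature; add NaOH, hold 30 min; read FRET signal (540/590 nm).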
# [6] = Primary qHTS for inhibitors of La Crosse Virus (LACV) - induced cell death in SH-SY5Y cells (AID 1508616); conditions: SH-SY5Y LACV cytopathicity rescue, ATP luminescence, 6 d; series mostly up to 4.29 µM;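 also: top concentration of the series differs between compounds; higher means more rescue of cells from virus-induced death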
# In short: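 SH-SY5Y, 6000 cells/well; cpd via pin tool in DMSO; LACV 0.01 MOI; 6 d 37C 5% CO2; ATPLite, 5 min RT; luminescence normalized to ±virus DMSO controls.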
# [7] = biological target: Calcium and integrin-binding protein 1 (Homo sapiens) (UniProt Q99828); experiment: Validation qHTS for Identification of Calcium Integrin Binding protein 1 (CIB1) Competitor (AID 1508618); conditions: CIB1-GST / FITC-alphaIIb peptide fluorescence polarization; series mostly up to 114 µM
# Chain of Calcium and integrin-binding protein 1 (Homo sapiens) (Q99828 whole entry, looked up): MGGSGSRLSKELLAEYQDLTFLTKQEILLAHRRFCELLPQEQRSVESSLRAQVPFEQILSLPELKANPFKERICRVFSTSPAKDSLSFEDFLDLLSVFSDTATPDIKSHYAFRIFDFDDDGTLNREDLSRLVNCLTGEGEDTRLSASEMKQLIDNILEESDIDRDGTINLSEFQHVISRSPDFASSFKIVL
# In short: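 Displacement of FITC-alphaIIb peptide (100 nM) from CIB1-GST (1 uM) is monitored by polarization in quantitative HTS format; buffer carries 5 mM CaCl2 and 125 mM NaCl at pH 7.4, incubations are at room temperature.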
# [8] = biological target: Calcium and integrin-binding protein 1 (Homo sapiens) (UniProt Q99828); experiment: Primary qHTS for Identification of Calcium Integrin Binding Protein 1 (CIB1) Competitor (AID 1508620); conditions: CIB1-GST / FITC-alphaIIb peptide fluorescence polarization; series mostly up to 57.7 µM;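 also: GST tagged CIB1 binding a fluorescein labelled alphaIIb integrin peptide tracer; top concentration of the series differs between compounds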
# In short: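 Fluorescence polarization competition: GST-tagged CIB1 (1 uM final) preincubated with compound 15 min at room temperature, then FITC-labelled alphaIIb peptide (100 nM final) added. After 15 min at room temperature, polarization read at Ex 480/Em 540.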
# [9] = biological target: Papain (Carica papaya) (UniProt P00784); experiment: Primary qHTS assay for inhibitors of the protease papain (AID 1645873); conditions: papain Z-FR-AMC cleavage, AMC fluorescence; series mostly up to 49.8 µM;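 also: papain turnover of Z-FR-AMC read as the AMC fluorescence gain over 10 min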
# Chain of Papain (Carica papaya) (P00784 whole entry, looked up): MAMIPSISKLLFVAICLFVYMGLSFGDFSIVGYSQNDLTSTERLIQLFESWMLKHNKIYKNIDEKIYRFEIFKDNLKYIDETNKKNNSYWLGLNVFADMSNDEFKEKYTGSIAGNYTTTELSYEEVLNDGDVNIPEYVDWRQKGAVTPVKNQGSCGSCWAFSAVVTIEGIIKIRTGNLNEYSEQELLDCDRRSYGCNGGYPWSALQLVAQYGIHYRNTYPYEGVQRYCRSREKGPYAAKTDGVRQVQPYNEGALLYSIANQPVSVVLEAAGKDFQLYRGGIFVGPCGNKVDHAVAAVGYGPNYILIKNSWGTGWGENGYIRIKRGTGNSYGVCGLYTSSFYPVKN
# [10] = biological target: Cytochrome P450 2D6 (Homo sapiens) (UniProt P10635); experiment: Cytochrome P450 family 2 subfamily D member 6 (CYP2D6) small molecule antagonists: luciferase biochemical (cell-free) qHTS assay (AID 1645840; active = well fitted curve in the direction sought with a large enough effect in the repeat runs; an effect the other way counts as inactive or inconclusive; also: nearly all actives have a fitted effect of over 55% in size); conditions: P450-Glo CYP2D6 enzyme, luciferin luminescence, 1 h; series mostly up to 57.4 µM
# Chain of Cytochrome P450 2D6 (Homo sapiens) (P10635 whole entry, looked up): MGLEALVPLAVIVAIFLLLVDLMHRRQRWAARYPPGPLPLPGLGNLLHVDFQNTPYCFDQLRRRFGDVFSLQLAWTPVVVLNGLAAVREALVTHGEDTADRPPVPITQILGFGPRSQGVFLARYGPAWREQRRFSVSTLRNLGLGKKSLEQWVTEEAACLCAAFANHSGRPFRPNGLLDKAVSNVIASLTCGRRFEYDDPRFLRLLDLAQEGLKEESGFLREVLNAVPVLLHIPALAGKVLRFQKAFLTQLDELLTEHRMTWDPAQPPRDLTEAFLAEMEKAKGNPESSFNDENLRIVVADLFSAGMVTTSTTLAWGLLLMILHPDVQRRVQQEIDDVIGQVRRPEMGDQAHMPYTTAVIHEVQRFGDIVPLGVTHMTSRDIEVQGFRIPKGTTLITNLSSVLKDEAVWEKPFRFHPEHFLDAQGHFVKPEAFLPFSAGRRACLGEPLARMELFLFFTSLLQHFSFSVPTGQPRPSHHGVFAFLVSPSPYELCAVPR
# In short: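 P450-Glo CYP2D6 system: proluciferin substrate converted by enzyme to luciferin, read by luminescence proportional to activity. Enzyme-substrate mix with compound 10 min at room temperature, then NADPH regeneration 1 h before detection reagent.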
# [11] = biological target: Cytochrome P450 2C9 (Homo sapiens) (UniProt P11712); experiment: Cytochrome P450 family 2 subfamily C member 9 (CYP2C9) small molecule antagonists: luciferase biochemical (cell-free) qHTS assay (AID 1645842; active = well fitted curve in the direction sought with a large enough effect in the repeat runs; an effect the other way counts as inactive or inconclusive; also: nearly all actives have a fitted effect of over 55% in size); conditions: P450-Glo CYP2C9 enzyme assay, luciferin luminescence; series mostly up to 57.4 µM
# Chain of Cytochrome P450 2C9 (Homo sapiens) (P11712 whole entry, looked up): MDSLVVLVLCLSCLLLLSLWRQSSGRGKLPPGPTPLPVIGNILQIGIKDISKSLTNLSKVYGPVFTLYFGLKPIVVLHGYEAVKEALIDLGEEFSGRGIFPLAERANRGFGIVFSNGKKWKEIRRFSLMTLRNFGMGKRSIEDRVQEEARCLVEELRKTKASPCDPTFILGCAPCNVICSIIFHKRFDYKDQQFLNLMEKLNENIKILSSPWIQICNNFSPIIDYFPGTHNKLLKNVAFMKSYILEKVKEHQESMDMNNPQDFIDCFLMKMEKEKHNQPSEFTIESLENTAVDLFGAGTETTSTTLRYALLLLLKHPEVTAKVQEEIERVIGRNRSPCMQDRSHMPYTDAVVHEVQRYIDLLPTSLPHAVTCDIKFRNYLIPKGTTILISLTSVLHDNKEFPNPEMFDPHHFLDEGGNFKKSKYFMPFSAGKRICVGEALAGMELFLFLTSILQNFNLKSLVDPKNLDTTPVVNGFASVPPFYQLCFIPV
# In short: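 P450-Glo CYP2C9 system: proluciferin substrate with enzyme in mix containing 0.4% BSA, 10 min at room temperature, then NADPH regeneration solution added and incubated 1 h at 37C. Detection reagent stopped reaction; luminescence read after 20 min as RLU.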
smiles,measurement,setting,value
COc1ccc(CC2SC(=O)NC2=O)cc1C(=O)NCc1ccc(C(F)(F)F)cc1 (configuration not stated),Potency,[1],inactive
same,Potency,[2],inactive
O=c1[nH]nc(Sc2ncc([N+](=O)[O-])s2)n1-c1ccc2c(c1)OCCO2,Potency,[1],6.58 µM (active)
same,Potency,[3],7.42 µM (active)
O=c1c2ccccc2nc2n1CCc1c-2[nH]c2ccccc12,outcome,[4],inactive
same,outcome,[5],inactive
same,outcome,[6],inactive
same,outcome,[7],inactive
same,outcome,[8],inactive
same,Potency,[2],inactive
same,outcome,[9],inactive
same,Potency,[3],inactive
CC(C)CC(=O)Nc1n[nH]c2c1CN(C(=O)C1CCN(C)CC1)C2(C)C,Potency,[1],1.04 µM (active)
same,Potency,[2],inactive
same,Potency,[10],inactive
same,Potency,[11],inactive
same,Potency,[3],129 nM (active) and 662 nM (active)
CC[C@H](CO)Nc1nc(NCc2ccccc2)c2ncn(C(C)C)c2n1,Potency,[1],29.4 µM (active)
same,Potency,[3],14.8 µM (active)
CN1CCN(c2cc(C(=O)Nc3ccc4c(c3)-c3c(c(C(N)=O)nn3-c3ccc(F)cc3)CC4)c(Cl)cn2)CC1,Potency,[1],18.6 µM (active)
same,Potency,[2],inactive
same,Potency,[3],7.42 µM (active)
